GPR151 activ: human GPR151 activation | PathHunter beta-arrestin GPR151 cells, luminescence | 650,000 compounds, 1% hits | activation, % at 11.2 µM; in the data active = activation above about 4.9%
Target sequence (Q8TDV0 whole entry, looked up): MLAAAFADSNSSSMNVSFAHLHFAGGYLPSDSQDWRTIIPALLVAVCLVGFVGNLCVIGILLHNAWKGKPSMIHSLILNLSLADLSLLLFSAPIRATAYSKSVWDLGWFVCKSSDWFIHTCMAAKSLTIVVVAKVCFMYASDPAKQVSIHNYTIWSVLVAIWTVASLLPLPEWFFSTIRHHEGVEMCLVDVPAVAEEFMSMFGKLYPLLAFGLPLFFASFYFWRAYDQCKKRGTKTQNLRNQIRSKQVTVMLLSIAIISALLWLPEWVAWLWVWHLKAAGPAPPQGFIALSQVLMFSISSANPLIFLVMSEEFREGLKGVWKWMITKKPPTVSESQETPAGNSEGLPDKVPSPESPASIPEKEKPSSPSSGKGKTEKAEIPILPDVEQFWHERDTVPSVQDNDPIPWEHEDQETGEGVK
FBW7 activator: activators of human E3 ligase FBW7; Q969H0; AlphaScreen FBW7–phospho-cyclin E peptide binding, activator screen; normalized activity (activation), % at 26.1 µM; 650,000 compounds, 0.13% hits; AID 1259310; in the data active = normalized activity above about 1.9%;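 note: purified mutant Fbw7 with reduced substrate affinity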
TEAD-YAP inh: TEAD-YAP interaction inhibition | HEK-TIYL cells, TEAD-Gal4/YAP UAS-luciferase luminescence | inhibition, % at 9.12 µM | 640,000 compounds, 1.4% hits | AID 1259422; in the data active = inhibition above about 32%
MITF primary: blocks human microphthalmia-associated transcription factor; AlphaScreen MITF homodimerization, bead proximity signal; inhibition, % at 2.6 µM; 650,000 compounds, 0.91% hits; AID 1259374; in the data active = inhibition above about 50%
MITF confirm: human MITF inhibition, confirmation. shares compounds with MITF primary. AlphaScreen MITF homodimerization, biotin/His-MITF beads. inhibition, % at 2.6 µM. 4,700 compounds, 16% hits. AID 1259372;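 active = inhibition above a cutoff derived from the DMSO control wells, cut at about 28% in these data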;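 note: inhibitors lower the bead chemiluminescence by keeping MITF from dimerizing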
AlphaScreen DR: counter-screen: compounds optically interfering with AlphaScreen. 480 compounds, 6% hits. IC50, µM. shares compounds with MITF primary. AlphaScreen optical interference counterscreen, cell-free; call rule not given here
AS interf ctr: optically interferes with AlphaScreen signal. shares compounds with MITF primary. LysRS AlphaScreen counterscreen, signal interference, triplicate. inhibition, % at 2.6 µM. 4,700 compounds, 7.6% hits. AID 1259376;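 active = inhibition above a cutoff derived from the DMSO control wells, cut at about 30% in these data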
Numbers stand for hits; . = inactive; / = no result given. Sampled rows, rich in hits. Any-hit rate of the full collection: about 3.5%.

SMILES	GPR151 activ	FBW7 activator	TEAD-YAP inh	MITF primary	MITF confirm	AS interf ctr	others
O=C(N[C@H]1C[C@H]2C(=O)N3CCC[C@H]3C(=O)N2C1)c1cccc(Br)c1	.	.	.	.	/	/
COc1ccc(Cl)cc1/C=C1/C(=O)ON=C1C	.	.	.	.	/	/
COc1ccc(C2CC(c3ccccc3OC(F)F)Nc3ncnn32)cc1 (stereo unspecified)	.	.	.	.	/	/
CN(C)c1cccc(C(=O)N2N=C(C(F)F)CC2(O)C(F)F)c1 (stereo unspecified)	.	.	.	75	.	.
CC(C)(CNC(=O)CCc1nnc(-c2ccccc2)o1)N1CCOCC1	.	.	.	.	/	/
COc1ccc(S(=O)(=O)N2CCN(Cc3ccncc3)CC2)cc1	.	.	.	68.6	.	.
CC(C)CNC(=O)C(=O)NCC1OCCCN1S(=O)(=O)c1ccc(Cl)cc1 (stereo unspecified)	.	.	.	64	.	.
CC1CCC(N2CCN(Cc3ccc(F)cc3)CC2)CC1 (stereo unspecified)	.	.	.	.	/	/
c1csc(C2=NNC(c3ccncc3)=Nc3ccccc32)c1	.	.	.	71	.	.
c1ccc(Nc2nc(-c3ccc(N4CCOCC4)nc3)nc3c2ncn3-c2ccccc2)cc1	.	.	.	.	/	/
CC[C@H](C)[C@@H]1NC(=O)[C@H]2CN(C(=O)Oc3ccccc3)CCN2C1=O	.	.	.	.	/	/
Cc1ccc(NC(=O)CN2CCC(Cn3cnc4ccccc43)CC2)cc1Cl	.	.	.	69.7	.	.
COC1(OC)N=C(N)C2(C#N)C(c3ccc(F)cc3)C12C#N (stereo unspecified)	.	.	.	54.7	.	.
Cc1nc(-c2c(C(F)(F)F)oc3c(C)c(C)ccc3c2=O)cs1	.	.	.	.	/	/
O=C(NCCCN1CCCC1)c1ccccc1Cl	.	.	.	55	.	.
Cc1nc2cc(F)ccc2n1C1CCN(CC(=O)Nc2ccccc2)CC1	.	.	.	.	/	/
CN(C)c1ccc(/C=C/c2nc3cc4c(cc3s2)OCO4)cc1	.	.	.	.	/	/
COc1cccc(CC2(C3CCN(Cc4cccnc4)CC3)NC(=O)N(C)C2=O)c1 (stereo unspecified)	.	.	.	.	/	/
c1ccc(Nc2nc(NC3CC3)c3ncn(C4CCCCC4)c3n2)cc1	.	.	.	87.7	.	.
O=C(/C=C/c1ccco1)NC(=S)Nc1ccc(Cl)c(C(=O)O)c1	.	.	.	75.6	64.2	.	AlphaScreen DR=.
COc1cccc(-c2cnc(NCc3ccc(F)cc3)n2C)c1	.	.	.	.	/	/
C=CCn1c(SCC(=O)Nc2ccccc2Cl)nc2sc(CC)cc2c1=O	.	.	.	.	/	/
CC1=C(C(=O)OC2CCC(C)CC2)C(c2ccccc2Cl)NC(=O)N1 (stereo unspecified)	.	.	.	81	.	.
C/C(Cl)=C/Cn1c(NCCc2ccccc2)nc2c1c(=O)n(C)c(=O)n2C	.	.	.	.	/	/
CC1CCN(C=C(S(=O)(=O)c2ccccc2)S(=O)(=O)c2ccccc2)CC1	.	.	.	.	/	/
SMILES	GPR151 activ	FBW7 activator	TEAD-YAP inh	MITF primary	MITF confirm	AS interf ctr	others
CCc1ccc(N2C(=O)C(Cl)=C(NC3CCCCC3)C2=O)cc1	.	.	.	64	.	.
C=C(C)CNC(=S)N/N=C/c1ccccc1C(=O)O	.	.	.	.	/	/
Cc1c(C(=O)OCC(=O)c2ccc(Cl)cc2)cccc1[N+](=O)[O-]	.	.	.	.	/	/
CCOc1ccc(CN2CCN(S(C)(=O)=O)CC2)cc1	.	.	.	66.0	.	.
Clc1cccc(CN2CCN(C3CCCCC3)CC2)c1	.	.	.	74	.	.
CCN1CCN(CCOc2ccc(C(C)=O)cc2)CC1	.	.	.	78	.	.
Cc1noc(/C=C/C=C/c2ccccc2)c1[N+](=O)[O-]	.	.	.	.	/	/
CS(=O)(=O)N1CCN(CC(=O)c2ccco2)CC1	.	.	.	57	.	.
Cc1cc(OC(=O)c2cccc([N+](=O)[O-])c2)ccc1N1C(=O)CCC1=O	.	.	.	70	.	.
CCOC(=O)c1ccc(CN(Cc2ccc(Br)cc2)S(=O)(=O)c2ccc(Br)cc2)cc1	.	.	.	.	/	/
Brc1ccccc1OCCCCN1CCNCC1	.	.	.	51.3	.	.
COCCn1c2c(c(=O)[nH]c1=O)C(c1ccc(Cl)cc1)C1=C(N2)c2ccccc2C1=O (stereo unspecified)	.	.	.	.	/	/
